# Screens deposited in PubChem by several laboratories.
# Compounds with a hit are over-represented: about 1.4% of the library has one in this group of screens.
# BCLXL inh: inhibitors of human Bcl-xL, primary screen, biochemical, fluorescence polarization, HTS; Bcl-2-like protein 1 (Homo sapiens), Q07817; GST-Bcl-xL / FITC-Bim BH3 peptide fluorescence polarization; inhibition, % at 10.9 µM; hit rate 0.7% among 320,000; AID 2129, 2009;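 active = inhibition above the mean of all tested compounds plus 3 SD, cutoff set per campaign, cut at about 30% in these data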;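 note: 0% = DMSO wells and 100% = unlabeled Bim-BH3 peptide competitor; inhibitors lower millipolarization by displacing the labeled peptide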
# Target sequence (Q07817 whole entry, looked up): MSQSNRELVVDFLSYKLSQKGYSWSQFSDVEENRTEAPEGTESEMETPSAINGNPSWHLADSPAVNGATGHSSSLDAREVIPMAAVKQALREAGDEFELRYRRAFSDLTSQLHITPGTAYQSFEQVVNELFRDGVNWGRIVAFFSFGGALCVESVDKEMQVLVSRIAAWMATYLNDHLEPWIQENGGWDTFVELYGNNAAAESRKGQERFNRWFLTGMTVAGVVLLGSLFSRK
# GLD-1 RNA inh: GLD-1/TGE RNA complex disruptors, primary screen, biochemical, fluorescence polarization; purified GLD-1 + fluorescein TGE RNA; Female germline-specific tumor suppressor gld-1 (Caenorhabditis elegans), Q17339; inhibition, % at 5.96 µM; hit rate 0.44% among 320,000;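 active = percent inhibition above a per-plate cutoff, the plate mean of test compounds plus 3 SD, cut at about 30% in these data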;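 note: 0% = DMSO wells with GLD-1 and probe and 100% = wells lacking GLD-1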
# eLon inh: inhibitors of E. coli Lon protease, primary screen, biochemical, fluorescence polarization. purified E. coli Lon protease. inhibition, % at 7.94 µM. hit rate 0.42% among 360,000. AID 602123, 2011; in the data active = inhibition above about 13%, passing the limit was not always enough;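 note: 0% = enzyme with probe and DMSO and 100% = no enzyme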
# MEX-5 binding: MEX-5 zinc finger RNA-binding disruptors – biochemical, C. elegans, fluorescence polarization, MLPCN library, primary screen; Zinc finger protein mex-5 (Caenorhabditis elegans), Q9XUB2; MEX-5/FITC-TCR2 RNA binding; active compounds read low; activity score (negative = inhibition of binding), % at 10 µM; hit rate 0.38% among 300,000; AID 1832, 2009;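 active = inhibition past about -25% in most replicates, and total fluorescence under double the plate's negative control median, limit read from the data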;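 note: 0% = DMSO and -100% = 5 µM competing unlabeled TCR2 RNA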
# MCL1 BIM primary: inhibitors of MCL1 binding to BIM-BH3, primary screen, biochemical, fluorescence polarization | GST-MCL1 / FITC-Bim-BH3 fluorescence polarization | inhibition, % at 10.9 µM | hit rate 0.68% among 320,000;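 active = inhibition above the mean inhibition of all tested compounds plus 3 SD, set per campaign, cut at about 40% in these data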;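 note: 0% = DMSO wells and 100% = unlabeled Bim-BH3 peptide control; higher means more loss of mP so more displacement of Bim peptide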
# Target sequence (Q07820 whole entry, looked up): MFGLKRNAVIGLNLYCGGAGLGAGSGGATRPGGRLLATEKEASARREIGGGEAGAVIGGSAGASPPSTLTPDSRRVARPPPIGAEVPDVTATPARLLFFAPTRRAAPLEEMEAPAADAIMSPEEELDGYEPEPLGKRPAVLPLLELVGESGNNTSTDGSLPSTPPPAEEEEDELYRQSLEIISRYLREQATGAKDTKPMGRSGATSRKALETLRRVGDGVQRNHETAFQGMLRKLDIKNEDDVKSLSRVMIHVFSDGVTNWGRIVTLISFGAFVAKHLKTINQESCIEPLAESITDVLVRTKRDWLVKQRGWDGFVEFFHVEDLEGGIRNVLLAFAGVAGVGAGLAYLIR
# Bcl-xL conf: Bcl-xL inhibitors blocking Bim BH3 binding, confirmation, counter-screen for MCL1 inhibitor project, biochemical, fluorescence polarization; shares compounds with MCL1 BIM primary; GST-Bcl-xL / FITC-Bim BH3 peptide FP binding; inhibition, % at 10.9 µM; hit rate 54% among 1,700;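 active = inhibition above a cutoff equal to the mean inhibition of all tested compounds plus 3 SD, cut at about 30% in these data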;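 note: 0% = DMSO wells and 100% = unlabeled Bim BH3 control peptide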
# MCL1 inh confirm: inhibitors of MCL1 binding to BIM-BH3, confirmation, biochemical, fluorescence polarization, triplicate. AID 2168, 2009. inhibition, % at 10.9 µM. hit rate 61% among 1,700. GST-MCL1 / FITC-Bim-BH3 fluorescence polarization. shares compounds with MCL1 BIM primary;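 active = inhibition above the average of all tested compounds plus 3 SD, cut at about 40% in these data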;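 note: 0% = DMSO wells and 100% = unlabeled Bim-BH3 control peptide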
# Numbers without * were called inactive; / = no result shown.
SMILES,BCLXL inh,GLD-1 RNA inh,eLon inh,MEX-5 binding,MCL1 BIM primary,Bcl-xL conf,MCL1 inh confirm
Cc1ccc(C(C)C)c2c1C(c1ccc3c(c1)OCO3)CC(=O)O2 (stereo unspecified),/,/,1,/,/,/,/
COc1cccc(OC)c1C(=O)Nc1ccc(NC(=O)c2ccco2)cc1,4,-6,-7,-1,2,/,/
Cc1cccc(C)c1NC(=S)N(Cc1ccccc1)Cc1cccnc1,0,-3,6,2,2,/,/
CCOC(=O)C1Nc2ccc(C(=O)O)cc2C2C=CCC12 (stereo unspecified),37*,10,3,-18,89*,32*,48*
O=[N+]([O-])c1ccc(CN2[C@H](COCc3ccccc3)[C@@H](N3CCCC3)CS2(=O)=O)cc1,/,/,-4,/,/,/,/
Cc1cc(C)c2nc(-c3ccccn3)cc(C(=O)Nc3ccc(S(=O)(=O)Nc4onc(C)c4C)cc3)c2c1,17,6,-2,-2,41*,30*,79*
Cc1ccnc(Nc2nc(-c3ccc(O)c(O)c3)cs2)c1,29,15,11,-1,42*,36*,42*
Cc1ccc(/C=c2\sc3nc(-c4ccco4)nn3c2=O)o1,25,-2,-6,-9,58*,45*,72*
CCOC(=O)/C(C#N)=C/c1c(N2CCCCCC2)nc2ccccn2c1=O,-2,-9,-12,-1,-4,/,/
COCCn1c(SCC(=O)N2CCCC2=O)nc2sc(C)c(C)c2c1=O,1,2,5,-1,76*,6,18
CC(NS(=O)(=O)OCC(Cl)(Cl)Cl)c1ccc(C(C)(C)C)cc1 (stereo unspecified),3,14,5,-1,0,/,/
Cc1nnc2c3ccccc3c(-c3ccc(O)cc3)nn12,-3,2,3,-1,-2,/,/
CCn1nccc1NC(=O)c1csc([C@H]2C[C@H](O)[C@@H](CO)O2)n1,/,/,0,/,/,/,/
CCOC(=O)c1ccc2c(c1)C1C=CCC1C(C(=O)O)N2 (stereo unspecified),64*,23,/,/,113*,54*,97*
CN1CCc2c(sc(NC(=O)CS(=O)(=O)c3ccccc3)c2C(N)=O)C1,2,-4,2,-5,7,/,/
COC(=O)c1ccc(C(=O)Nc2ccc(N)cc2N)cc1,76*,-81,-334,3,77*,21,24
COC(=O)c1ccc(N)c(N=CC2=C(O)CC(C)(C)CC2=O)c1,87*,73*,-62,1,89*,7,15
Cc1nnc(NC(=O)CSc2nnc(Cc3cccn3C)n2-c2ccccc2)s1,1,-6,-1,0,-7,/,/
COc1cc(NC(=O)c2noc3c2CCC3)c(OC)cc1Cl,11,5,7,-2,50*,15,53*
O=C(O)COc1ccc(NC(=O)c2ccc3c(c2)C(=O)N(CC2CCCO2)C3=O)cc1 (stereo unspecified),/,/,-12,/,/,/,/
COc1ccc(-c2[nH]ncc2CNC(C)CCn2cccn2)c(F)c1 (stereo unspecified),4,-3,6,1,5,/,/
CCSc1nnc(Cc2cc(=O)[nH]c(=O)[nH]2)n1-c1ccc(Cl)cc1,10,15,13,1,4,/,/
Cn1cc(/C=C2\SC(=O)NC2=S)c2ccccc21,62*,-5,1,-1,60*,74*,82*
c1ccc(-c2nnc(CN3CCCc4ccccc43)o2)cc1,65*,-4,-18,-6,72*,46*,68*
C=CCn1c(C)cc(C(=O)CSc2n[nH]c(N)n2)c1C,-1,-3,0,-1,47*,13,3
SMILES,BCLXL inh,GLD-1 RNA inh,eLon inh,MEX-5 binding,MCL1 BIM primary,Bcl-xL conf,MCL1 inh confirm
COc1ccc(C(C)=O)c2c(O)cccc12,0,7,1,-2,-9,/,/
Cc1c(-c2ccc(O)cc2)nc2nc(-c3ccccc3)c(-c3ccccc3)nn12,118*,22,/,7,112*,44*,54*
O=C(CSc1nnc(SCc2ccccc2)s1)N/N=C/C=C/c1ccco1,9,5,-11,1,58*,23,67*
O=C(COC(=O)c1ccccn1)Nc1ncc(C(F)(F)F)cc1Cl,3,9,-9,-7,1,/,/
O=C(CCc1nc2ccccc2c(=O)[nH]1)N1CCCc2ccccc21,51*,28,-34,-10,43*,/,/
O=S(=O)(Nc1nc2ccccc2nc1-[n+]1cccc(N=C([O-])c2ccccc2Cl)c1)c1ccccc1,71*,13,/,-9,84*,60*,90*
CCOC(=O)c1cc2c(=O)n3ccccc3nc2n(Cc2ccco2)c1=NC(=O)c1ccc(OC)cc1,27,10,-15,-6,41*,11,-2
O=C(COC(=O)c1cn(-c2ccccc2)nc1-c1ccc(F)cc1)Nc1ncc(Cl)cc1Cl,12,-10,2,-4,11,/,/
ON(CCc1ccccn1)Cc1ccccc1,/,/,1,/,/,/,/
Cc1ccc([C@@H]2C3COCC=C3C(C#N)=C(N)C2(C#N)C#N)o1 (stereo partly specified),96*,78*,69*,-22,105*,71*,74*
COc1ccc(Nc2nc3ccccc3nc2-n2nc(C)cc2C)cc1,-3,0,-8,-1,0,/,/
OC[C@@H]1CN(Cc2ccco2)C[C@H](n2cnc3c(N4CCN(c5ccccc5)CC4)ncnc32)O1,/,/,-6,/,/,/,/
NC(=O)COc1ccc(-n2cnnn2)cc1,6,-2,1,-1,30,/,/
Oc1cccc(C=NCc2ccccc2)c1O,30,13,21,0,64*,32*,65*
CC1(C(=O)Nc2ccc(F)c(Cl)c2)Cc2c(-c3ccc(C(N)=O)cc3)ccnc2O1 (stereo unspecified),/,/,-15,/,/,/,/
